# Data taken from PubChem BioAssay (NCATS).
# Records with an inconclusive call do not appear. Where a call stands in place of a potency, no number is given. Values without a mark were called inactive. Active and inactive are the calls of the source. Calls follow the shape of the dose curve; as a rule, active = well fitted curve in the direction sought with a large enough effect; inconclusive = small, poorly fitted or top-dose-only effect, or another doubt; inactive = no such curve, though single readings can be large; an effect the other way counts as inactive or inconclusive.
# Legend:
# [1] = molecular target: Aldehyde dehydrogenase, mitochondrial (Homo sapiens) (UniProt P05091); test: qHTS for Inhibitors of the Aldehyde Dehydrogenase Family (ALDH2) Primary screen (AID 2061308); also: nearly all actives have a fitted effect of over 55% in size
# [2] = molecular target: Retinaldehyde dehydrogenase 3 (Homo sapiens) (UniProt P47895); test: qHTS for Inhibitors of the Aldehyde Dehydrogenase Family (ALDH1A3) Primary screen (AID 2061315)
# [3] = BET inhibitor-based combinations targeting novel dependencies in MECOM-rearranged (r) AML: SET-2 cell line (AID 2202231); details: SET-2 AML cells viability, CellTiter-Glo luminescence, 48 h; viability: hits give low values, concentration not given here; also: nearly all actives have a fitted effect of over 35% in size; also: potency is read from the fitted curve at half-maximal effect
# Summary of the method: (§1)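 Viability of cells (500 per well) is scored by luminescent CellTiter-Glo at 48 hr post-dosing. Eleven-point titrations are normalized to DMSO and empty controls and reduced to AUC values.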
# [4] = BET inhibitor-based combinations targeting novel dependencies in MECOM-rearranged (r) AML: OCI-AML3 cell line (AID 2202232); details: Potency: OCI-AML3 viability; also: nearly all actives have a fitted effect of over 35% in size; also: potency is read from the fitted curve at half-maximal effect
# Summary of the method: as §1
# [5] = BET inhibitor-based combinations targeting novel dependencies in MECOM-rearranged (r) AML: MV-4-11 cell line (AID 2202233); also: nearly all actives have a fitted effect of over 45% in size; also: potency is read from the fitted curve at half-maximal effect
# Summary of the method: (§2)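 Using pin-tool transfer, drugs were added in 11 doses to cells (500/well), incubated 48 hr, and assessed with CellTiter-Glo. Z-AUC is a mean-centring transformation applied separately to each screened line.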
# [6] = BET inhibitor-based combinations targeting novel dependencies in MECOM-rearranged (r) AML: HNT-34 cell line (AID 2202234); also: nearly all actives have a fitted effect of over 35% in size; also: potency is read from the fitted curve at half-maximal effect
# Summary of the method: as §2
# [7] = BET inhibitor-based combinations targeting novel dependencies in MECOM-rearranged (r) AML: UCSD-AML1 cell line (AID 2202235); also: nearly all actives have a fitted effect of over 40% in size; also: potency is read from the fitted curve at half-maximal effect
# Summary of the method: as §2
# [8] = BET inhibitor-based combinations targeting novel dependencies in MECOM-rearranged (r) AML: AML-191 cell line (AID 2202236; also: nearly all actives have a fitted effect of over 35% in size; also: potency is read from the fitted curve at half-maximal effect)
# Summary of the method: as §1
# [9] = BET inhibitor-based combinations targeting novel dependencies in MECOM-rearranged (r) AML: AML-194 cell line (AID 2202237; also: nearly all actives have a fitted effect of over 40% in size; also: potency is read from the fitted curve at half-maximal effect)
# Summary of the method: as §1
Compound,Potency [1],Potency [2],viability [3] [%],Potency [4],Potency [5],Potency [6],Potency [7],Potency [8],Potency [9],Potency [3]
O=C(CO)N1CCC(c2[nH]nc(-c3ccc(Cl)cc3)c2-c2ccncn2)CC1,inactive,inactive,101,inactive,inactive,inactive,inactive,inactive,inactive,–
CCn1cc(-c2ccnc3[nH]c(-c4cccc(CN(C)C)c4)cc23)c(-c2ccc(NC(=O)N(C)C)cc2)n1,inactive,inactive,–,8.33 µM (active),0.186 µM (active),3.32 µM (active),4.17 µM (active),5.25 µM (active),5.9 µM (active),16.6 µM (active)
COc1cc(Oc2ccnc3cc(OC)c(OC)cc23)ccc1NC(=O)NC(C)c1nccs1 (stereo unspecified),inactive,inactive,–,10.5 µM (active),11.8 µM (active),–,inactive,–,13.2 µM (active),10.5 µM (active)
CO[C@H]1C[C@@H]2CC[C@@H](C)[C@@](O)(O2)C(=O)C(=O)N2CCCC[C@H]2C(=O)O[C@H]([C@H](C)C[C@@H]2CC[C@@H](OC(=O)C(C)(CO)CO)[C@H](OC)C2)CC(=O)[C@H](C)/C=C(\C)[C@@H](O)[C@@H](OC)C(=O)[C@H](C)C[C@H](C)/C=C/C=C/C=C/1C,inactive,inactive,–,–,–,–,–,–,–,0.091 µM (active)
CCn1c(=O)c(-c2ccc(Cl)cc2Cl)cc2cnc(Nc3ccc(N4CCNCC4)c(F)c3)nc21,inactive,inactive,–,–,0.525 µM (active),0.105 µM (active),–,–,–,–
CN1CCN(c2cccc(Nc3nc4c(-c5ccc(S(C)(=O)=O)cc5)cccn4n3)c2)CC1,inactive,inactive,–,–,0.662 µM (active),2.35 µM (active),1.66 µM (active),5.9 µM (active),13.2 µM (active),4.17 µM (active)
O=C1NC(=O)/C(=C/c2cccc(C(F)(F)F)c2)S1,inactive,inactive,–,inactive,–,–,–,inactive,inactive,–
CCn1c(=O)c(-c2ccc(-c3cncs3)cc2Cl)cc2cnc(Nc3ccc(N4CCN(C)CC4)cc3)nc21,inactive,inactive,104,–,1.86 µM (active),–,–,–,–,–
COc1ncc(Nc2ncc([C@H](C)N3CCN(S(C)(=O)=O)CC3)cc2-c2nc(C)nc(N)n2)cc1F,inactive,inactive,–,0.0468 µM (active),–,–,0.296 µM (active),–,–,–
C[C@@H]1COCCN1c1cc(C2(S(C)(=N)=O)CC2)nc(-c2ccnc3[nH]ccc23)n1 (stereo partly specified),inactive,inactive,–,1.86 µM (active),2.35 µM (active),4.68 µM (active),–,2.63 µM (active),–,–
Cc1ccc(NC(=O)c2ccc(CN3CC[C@H](N(C)C)C3)c(C(F)(F)F)c2)cc1Nc1nccc(-c2cncnc2)n1,inactive,inactive,–,2.04 µM (active),8.11 µM (active),0.0407 µM (active),–,–,14.4 µM (active),–
O=C(c1ccc(/C=C/c2n[nH]c3ccccc23)cc1)N1CCNCC1,inactive,inactive,–,–,0.132 µM (active),3.72 µM (active),3.32 µM (active),2.95 µM (active),–,–
Cn1cc(-c2cnc3ccc4ccc(CS(=O)(=O)NCc5ccccn5)cc4c(=O)c3c2)cn1,inactive,inactive,–,inactive,–,23.5 µM (active),inactive,23.5 µM (active),–,16.6 µM (active)
C[C@@H](Nc1ncnc2[nH]c(-c3ccc(O)cc3)cc12)c1ccccc1,inactive,inactive,–,–,14.8 µM (active),14.8 µM (active),–,14.8 µM (active),–,5.25 µM (active)
CN1CC[C@@H](c2c(O)cc(O)c3c(=O)cc(-c4ccc(C(F)(F)F)cc4Cl)oc23)[C@@H]1CO,inactive,inactive,–,–,20.9 µM (active),–,–,–,–,–
COCCNCCCn1c(C(=O)CF)c(-c2ccc(C)cc2)c2c(N)ncnc21,inactive,inactive,101,0.059 µM (active),3.32 µM (active),–,inactive,–,inactive,–
COc1cc2ncnc(Nc3ccc(O)c(Br)c3)c2cc1OC,inactive,inactive,–,–,1.48 µM (active),–,–,–,–,–
C[C@@H]1COC(Nc2ccc3ncnc(Nc4ccc(OCc5nccs5)c(Cl)c4)c3c2)=N1,inactive,inactive,–,–,18.6 µM (active),20.9 µM (active),26.3 µM (active),–,–,–
Cc1[nH]c(/C=C2\C(=O)Nc3ccc(F)cc32)c(C)c1C(=O)NC[C@H](O)CN1CCOCC1,inactive,inactive,–,5.25 µM (active),0.0742 µM (active),3.72 µM (active),10.5 µM (active),4.17 µM (active),10.5 µM (active),–
Clc1cccc(-c2ccc(-c3nnc(CCCc4ccc5cccnc5n4)o3)cc2)c1,inactive,inactive,119,inactive,–,inactive,inactive,inactive,inactive,–
CC(C)c1c(-c2ccccc2)nc2c(C#N)c[nH]n2c1=O,inactive,inactive,118,–,inactive,inactive,inactive,inactive,inactive,–
